This is a sample that favours compounds with a hit; in the whole collection about 8.8% have one here.
HT1080-NT tox: kills 2HG-producing HT-1080-NT fibrosarcoma cells; 360,000 tested, 1.6% active; Potency, µM (titrated, usually from 46.1 µM), without a hit: at the highest dose activity, negative = less viability, usual class: cytotoxic; HT-1080-NT fibrosarcoma viability, CellTiter-Glo ATP luminescence, 48 h;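 note: NT is the 2HG producing partner of a matched IDH1 knockdown line; potency is the fitted concentration of half-maximal effect; 0% = DMSO-treated cells and -100% = media-only wells without cells; nearly all actives have a fitted effect of over 55% in size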
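Fibrosarcoma NT cells, 750 per well in 5% FBS RPMI, were exposed to compound for 48 hours. Viability: CellTiter-Glo luminescence.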
KB-3-1 tox: KB-3-1 parental cell cytotoxicity; KB-3-1 viability, CellTiter-Glo ATP luminescence, 72 h; Potency, µM (series often up to 46.1 µM), hits mostly cytotoxic; 400,000 tested, 1.4% active; AID 1347075; note: potency is the fitted concentration of half-maximal effect; nearly all actives have a fitted effect of over 60% in size
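Viability of parental KB-3-1 cells, measured by CellTiter-Glo luminescence, followed a 72 h incubation at 37 °C with pinned compounds in phenol-red-free DMEM containing 10% FBS.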
IL-1B inflam inh: blocks inflammasome-driven IL-1 beta release. THP-1 LPS/ATP IL-1B secretion, AlphaLISA, 16 h; active compounds read low. activity change, % at 57.5 µM. 360,000 tested, 4.7% active. AID 743279; in the data active = activity change below about -50%; inconclusive = mostly about -30% to -49%
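THP-1 cells pretreated 1 hr with compounds (up to 57.5 uM final), then stimulated with LPS (250 ng/mL final) plus ATP (1.25 mM final); secreted IL-1B measured by AlphaLISA after 16 hr, decreased signal indicating inhibition.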
HT1080 IDH1KD tx: kills HT-1080 cells with IDH1 knockdown. HT-1080 IDH1 knockdown viability, ATP luminescence, 48 h. 360,000 tested, 2% active. Potency, µM (highest dose often 46.1 µM), for the others: at the highest dose activity, negative = toxicity, most hits filed as cytotoxic;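 note: potency is the fitted concentration of half-maximal effect; 0% = DMSO wells and -100% = cell-free medium wells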
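Viability of IDH1-knockdown HT-1080 fibrosarcoma cells was assessed by CellTiter-Glo after 48 h at 37 °C with titrated compound; concentration-effect curves were classified by fit quality and response size.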
KB-V1 cytotox: KB-V1 MDR subline cytotoxicity; KB-V1 MDR cells viability, CellTiter-Glo, 72 h; 400,000 tested, 3.4% active; Potency, µM (titrated, usually from 46.1 µM), usual class: cytotoxic; note: potency is the fitted concentration of half-maximal effect; nearly all actives have a fitted effect of over 60% in size
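KB-V1 cells (P-gp-expressing MDR subline of KB-3-1) in phenol-red-free DMEM with 10% FBS were exposed to library compounds over a concentration series for 72 h at 37 degrees C. Viability read by CellTiter-Glo luminescence; concentration-effect curves fitted after normalization.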
* marks the source's active call; other numbers are inactive results; i = inactive; ? = inconclusive; . = no result given; [ ] = another dose, or the depositor's remark. Unless noted, calls come from the whole dose curve; as a rule, active = well fitted curve in the direction sought with a large enough effect; inconclusive = small, poorly fitted or top-dose-only effect, or another doubt; inactive = no such curve, though single readings can be large; an effect the other way counts as inactive or inconclusive. Unless noted, % is set by controls: 0 for no effect and ±100 for the full control effect.

SMILES	HT1080-NT tox	KB-3-1 tox	IL-1B inflam inh	HT1080 IDH1KD tx	KB-V1 cytotox
COc1ccc(Nc2nc(N)nc(CCl)n2)cc1	1.46µM*	?	-59.8*	23.1µM*	?
COC(=O)c1ccccc1NC(=O)Cn1nnc(-c2ccc3c(c2)OCO3)n1	5.5%	?	6.5	7.7%	i
CCCCCc1cc(=O)oc2c(C(CCN3CCCC(C)C3)c3cc(OC)c(OC)c(OC)c3)c(OC)cc(OC)c12 (stereo not drawn)	?	i	-59.9*	?	i
Cc1nn(-c2ccc(N3CCOCC3)nn2)c(C)c1CCC(=O)NCc1ccccc1F	-0.9%	i	2.5	0.8%	i
O=C(/C=C/c1ccco1)Nc1ccc(Oc2ccc(Cl)cc2)cc1	5.8µM*	5.8µM*	-6.5	4.11µM*	?
Cc1cc(C(=O)COC(=O)Cc2n[nH]c(=O)c3ccccc23)c(C)n1-c1cccc(C(F)(F)F)c1	3.2%	?	-12.0	-1.3%	20.6µM*
COc1ccc(C2C3=C(CC(C)(C)CC3=O)N(C)C3=C2C(=O)CC(C)(C)C3)cc1	19.8%	i	-15.4	13.3%	?
CCCCCc1ccc(OCCCC[n+]2ccccc2)c(CCCCC)c1	23.1µM*	?	-92.8*	8.2µM*	?
O=C(Oc1cccc(/C=N/Nc2nc(Nc3ccccc3)nc(N3CCOCC3)n2)c1)c1ccco1	-27.5%	i	1.0	?	14.6µM*
CCc1nc2ccc(C(=O)NCCCn3ccnc3)cn2c1N(C)CCCc1ccccc1	?	i	?	?	i
CC(C#N)(NC(=O)CN1CCN(S(=O)(=O)c2ccccc2C#N)CC1)C1CC1 (stereo not drawn)	1.7%	i	-9.3	-5.4%	i
CC(C)(C)CC(=O)Nc1ccc(Nc2ccccc2)cc1	-6.2%	i	-61.7*	-14.6%	i
Cc1nc(C(F)(F)F)c(C(=O)N/N=C(\N)c2ccccn2)s1	?	?	46.6	16.4µM*	?
O=C(Nc1cccc(C(F)(F)F)c1)c1cccnc1N1CCN(c2ccccc2)CC1	?	i	-77.3*	-2.3%[9.24 µM]	?
O=C(CN(Cc1ccc(F)cc1)C(=O)CNS(=O)(=O)c1ccccc1)NCC1CCCO1 (stereo not drawn)	-6.5%	i	26.4	-4.1%	i
COc1ccccc1CCn1cnc2c3cc(C)ccc3n(C)c2c1=O	-29.1%	i	-25.7	-10.9%	?
CCOC(=O)COc1ccc(/C=C/[N+](=O)[O-])c(OCC(=O)OCC)c1	7.94µM*	?	-96.7*	5.62µM*	i
COc1ccc(Cl)c2c1[nH]c1nc(SCc3ccccn3)nnc12	-21.1%	i	-81.9*	-26.3%	?
O=c1c2sc3nc(N4CCOCC4)c4c(c3c2ncn1C(c1ccccc1)c1ccccc1)CCCC4	0.0%	i	27.7	11.4%	i
COc1ccc(C2=Nc3ccccc3N(CC(=O)Nc3cccc(C(C)=O)c3)C(=O)C2)cc1	.	i	.	.	i
COC(=O)c1cc2oc3ccccc3c2n1Cc1nc(-c2ccc(Cl)cc2)oc1C	.	i	.	.	i
Cc1cc2c(cc(C(=O)OCC(=O)NCc3cccs3)n2C(C)C)o1	1µM*	9.2µM*	13.7	?	?
CSc1ccccc1C(=O)NCCSc1ccccc1	19.4%	i	-24.1	7.8%	18.4µM*
CC(=O)Oc1ccc(-c2csc(Nc3ccccn3)n2)cc1	-20.5%	i	-24.1	?	i
CCc1nc2ccc(C(=O)NCCCn3ccnc3)cn2c1N(C)Cc1cc2ccccc2s1	20.6µM*	i	?	?	i
COc1cc(CNCc2cccs2)ccc1OCc1cccs1	8.8%	i	-83.9*	?	?
Cc1cc(C(=O)NNC(=O)c2cccs2)c(C)o1	0.2%[9.24 µM]	i	-12.3	4.9%	i
CC(=O)Nc1sc(C)c(C)c1C(=O)OCC(=O)N(C)c1c(N)n(Cc2ccccc2)c(=O)[nH]c1=O	-2.5%	i	-0.3	-1.6%	?
CCc1nc2ccc(C(=O)NC3CCN(Cc4ccccc4)CC3)cn2c1N(C)Cc1cc2ccccc2s1	16.4µM*	?	-65.9*	?	10.3µM*

Screening results: PubChem BioAssay, National Center for Advancing Translational Sciences (NCATS)
